In PubChem BioAssay (NCATS) one finds Potency data, which are given here for five compounds.

Results filed as inconclusive are left out. Entries that show only a call come without a potency. Active and inactive are the calls of the source. Calls come from the whole dose curve; as a rule, active = well fitted cell-killing curve with a large enough effect; inconclusive = small, poorly fitted or top-dose-only effect; inactive = flat fitted curve, though single readings scatter.
Potency is the fitted concentration of half-maximal effect.

The assay in a line: NCATS anti-infectives library activity on HEK293 viability as a counter-qHTS vs the C. elegans viability qHTS (AID 1745854).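 Note: HEK293 cells exposed to compounds for 24 hr before the viability read.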 Particulars: HEK293 viability counter-screen; series mostly up to 41.8 µM. The method, boiled down: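 Counter-screen for cytotoxicity: HEK293, 24 hr, 37C, compounds up to 41.7 uM final (a dilution series, 1:5). Readout CellTiter-Glo luminescence, 10 min RT. Digitonin control, 83.3 uM final.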
In general terms: Quantitative high-throughput screening tests each substance at several concentrations.
On to `c1ccc(CNc2nc(NCc3ccccc3)c3ccccc3n2)cc1`, for which the Potency is 22.4 µM (active).
The entry for `Nc1ccc(C(=O)Nc2cccc(-c3nc(N4CCOCC4)c4oc5ncccc5c4n3)c2)cn1` is “inactive”; for `CC(C)C[C@H](NC(=O)[C@@H](NC(=O)c1cccc(-c2ccccc2)n1)[C@@H](C)O)B(O)O` it is “inactive”.
In the case of `CCOC(=O)C=C[C@H](C[C@@H]1CCNC1=O)NC(=O)[C@@H](CC(=O)[C@@H](NC(=O)c1cc(C)on1)C(C)C)Cc1ccc(F)cc1`, the Potency result is “inactive”.
With `C[C@H](NC(=O)Cc1cc(F)cc(F)c1)C(=O)N[C@H](C(=O)OC(C)(C)C)c1ccccc1`, the Potency result was “inactive”.
